The values that follow come from PubChem BioAssay (EPA / NIEHS).

The structures appear in SMILES notation. Inconclusive results are not listed. Calls of active or inactive are those of the source. Rule for the calls, unless noted: active = hit-call score of the fitted dose curve at least 0.9, where 1 is the maximum; inactive = score below 0.9.

As usually defined, the AC50 is the midpoint of the concentration-response curve, whichever way the signal moves.

The target in test [1] is Estrogen receptor (Homo sapiens) (UniProt P03372). The test can be described thus: CCTE_Deisenroth_AIME_96WELL_LUC_Active: CCTE's 96-well Estrogen Receptor Transactivation Assay with AIME metabolic competence (ERTA luciferase; metabolism positive), Deisenroth Lab (AID 2284023; active = hit-call score of the fitted dose curve at least 0.9, where 1 is the maximum). Put shortly: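 Chemicals pre-incubated 2 h with alginate-immobilized phenobarbital/beta-naphthoflavone-induced male Sprague Dawley rat liver S9, then medium transferred to VM7Luc4E2 cells for 24 h luciferase read-out. 10-point series 0.002 - 200 uM; fitted relative to 17beta-estradiol.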

Test [2] shares this target. The test can be described thus: CCTE_Deisenroth_AIME_96WELL_LUC_Inactive: CCTE's 96-well Estrogen Receptor Transactivation Assay without AIME metabolic competence (ERTA luciferase; metabolism negative), Deisenroth Lab (AID 2284025; active = hit-call score of the fitted dose curve at least 0.9, where 1 is the maximum). Put shortly: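 VM7Luc4E2 breast cells, luciferase read 24 h after dosing with medium pre-incubated 2 h on alginate-water lids (metabolism negative). 10-point series 0.002–200 uM, single technical replicate, n≥4; fit relative to 17beta-estradiol.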

Test [3] can be described thus: CCTE_Shafer_MEA_acute_cross_correlation_area: CCTE's Neural Acute Assay for Area of Cross Correlation, Shafer Lab (AID 2284024).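 Note: area under pooled inter-electrode spike cross-correlation near zero lag as percent change from own baseline; curves fitted for loss of cross-correlation area so actives lower synchrony.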 The procedure, abridged: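 Plates equilibrated 20 min at 37 C, then 40 min baseline was recorded, compound was added (0.03-40 uM), and a further 40 min was recorded. Wells needed ≥10 active electrodes (≥5 spikes/min) on exposure day.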
Test [4] can be described thus: CCTE_Shafer_MEA_acute_cross_correlation_HWHM: CCTE's Neural Acute Assay for Cross Correlation at Half Width at Half Maximum, Shafer Lab (AID 2284026).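 Note: spontaneous network firing of rat primary cortical neurons on multiwell microelectrode arrays; percent change per well from pre-dose baseline in spike cross-correlogram half width; hits are a decrease in cross-correlogram half width relative to DMSO.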 Put shortly:
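Rat cortical neuron cultures on microelectrode arrays were equilibrated 20 min at 37 C, recorded 40 min at baseline, then 40 min after compound addition (0.03-40 uM, ≥3 wells). Spikes were detected at 8x rms noise after 300-5000 Hz band-pass filtering.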

Test [5] in a line: CCTE_Shafer_MEA_acute_synchrony_index: CCTE's Neural Acute Assay for Synchrony, Shafer Lab (AID 2284027).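 Note: network synchrony index of spontaneous spiking in primary rat cortical neurons on MEAs; fitted for loss of signal so actives lower synchrony relative to DMSO.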 The procedure, abridged: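 Primary rat cortical neurons on 16-electrode MEA wells were recorded 40 min at baseline (DIV 13 or 15) and 40 min after compound (0.03-40 uM) at 37 C. Synchrony index (0-1) expressed as percent change from baseline, versus DMSO.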
A short description of test [6]: CCTE_Deisenroth_AIME_384WELL_CTox_Active: Cytotoxicity Assessment (CTOX) in CCTE's 384-well Estrogen Receptor Transactivation Assay with AIME metabolic competence (metabolism positive), Deisenroth Lab (AID 2284037; active = hit-call score of the fitted dose curve at least 0.9, where 1 is the maximum;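 note: chemicals first conditioned 2 h by alginate-bound induced rat liver S9 before cells; activity means signal loss indicating cell death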). The procedure, abridged: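 Cytotoxicity in VM7Luc4E2 breast cells, 24 hour, measured as protease-substrate fluorescence loss, after 2-hour metabolic conditioning with induced rat hepatic S9 in alginate microspheres. Concentrations 0.002 - 200 uM, 10 points, bidirectional fitting.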

Sequence of Estrogen receptor (Homo sapiens) (P03372 whole entry, looked up): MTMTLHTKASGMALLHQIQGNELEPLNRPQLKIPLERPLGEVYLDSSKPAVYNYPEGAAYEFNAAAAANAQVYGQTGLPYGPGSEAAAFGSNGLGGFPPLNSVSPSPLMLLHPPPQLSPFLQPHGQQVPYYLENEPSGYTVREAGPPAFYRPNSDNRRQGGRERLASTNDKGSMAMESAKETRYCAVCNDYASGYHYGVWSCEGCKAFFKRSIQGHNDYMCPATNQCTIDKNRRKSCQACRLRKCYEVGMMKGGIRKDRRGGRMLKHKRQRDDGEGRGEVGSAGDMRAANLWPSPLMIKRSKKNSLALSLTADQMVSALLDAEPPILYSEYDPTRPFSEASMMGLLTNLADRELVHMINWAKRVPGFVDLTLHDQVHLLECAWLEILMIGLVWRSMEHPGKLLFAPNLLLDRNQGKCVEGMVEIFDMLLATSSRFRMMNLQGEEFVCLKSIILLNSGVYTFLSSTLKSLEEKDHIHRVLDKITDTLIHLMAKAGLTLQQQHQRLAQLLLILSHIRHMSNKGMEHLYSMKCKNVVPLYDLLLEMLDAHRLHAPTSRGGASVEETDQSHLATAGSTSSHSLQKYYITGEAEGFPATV

As to `C#C[C@]1(O)CC[C@H]2[C@@H]3CCc4cc(OC)ccc4[C@H]3CC[C@@]21C`, the AC50 is 0.1 nM (active) in test [1] and 0.372 nM (active) in test [2].
In the case of `CCCCCCOC(=O)c1ccccc1O`, the compound was called inactive in test [3], in test [4] and in test [5].
As for `CCCCC(CC)COP(=O)(O)OCC(CC)CCCC` (stereo not given), in test [3], the AC50 was 8.23 nM (active). In addition, the call in test [4] and in test [5] was inactive.
Take `CC/C=C\CCOC(C)=O`: the compound was called inactive in test [6].
With `CCN(Cc1cccc(S(=O)(=O)O)c1)c1ccc(C(=C2C=CC(=[N+](CC)Cc3cccc(S(=O)(=O)O)c3)C=C2)c2ccc(O)cc2S(=O)(=O)[O-])cc1`, in test [6], the AC50 is 124000 nM (active).
